In this assay the target is Glucose transporter (Leishmania mexicana) (UniProt O61059). Kind of assay: ST_JUDE_LEISH: Cytotoxicity at 2uM final concentration against transgenic Leishmania Mexicana promastigotes LmGT2 that are glucose transport deficient and complemented with the L. Mexicana glucose transporter 2. Activity is measured by DNA content using SYBR green in vitro. It is filed as functional.
The inhibition is the change of the read-out against control, counted positive when it falls. Consider `O=c1ccc(CNc2nc(NCCc3ccccc3)nc3cc(Cl)ccc23)c[nH]1`, for which the inhibition was 1.95%. Consider `CCCCCCN1CCC(NCc2ccc(CN(C)C)cc2)CC1`, for which the inhibition was -7.52%. With `Cc1[nH]c(C)c(-c2ccc(-c3ccccc3Cl)nc2)c(=O)c1Cl`, the inhibition came out at 3.11%. Turning to `NCC1CCCN1Cc1cccc(-c2ccc(-c3nc4ccccc4[nH]3)s2)c1` (stereo not given), the inhibition was 7.51%. `Cc1ccccc1NC(=S)NC1CCN(CCCCCNC(=O)/C=C/c2ccc(Cl)c(Cl)c2)CC1`: the inhibition was determined as 2.71%. In the case of `O=C(COc1ccc(F)cc1)NC1CCN(c2ccnc3cc(Cl)ccc23)C1` (stereo not given), the inhibition was determined as 6.88%. Under `O=C(/C=C/c1ccc(Cl)c(Cl)c1)NCCCCCN1CCC(C(=O)Nc2ccc(F)c(Cl)c2)CC1` stands 1.53%; under `CCN(C1CCCCC1)S(=O)(=O)c1ccc(OC)c(N2CCN(C(=O)C(Cl)(Cl)Cl)CC2)c1`, -0.47%; under `O=C(C=Cc1cn(-c2ccccc2)nc1-c1ccccc1)N1CCN(c2ccncc2)CC1`, 4.62%. For `CCCCC(N)COc1cccc2c(-c3ccncc3)c(-c3cccc(NC(=O)Nc4ccccc4)c3)nn12` (stereo not given), the inhibition stood at 2.8%. Take `CN1CCN(CCCN(Cc2ccc(-c3cccc(CNCc4ccc5c(c4)OCO5)c3)cc2)C(=O)NCCc2ccccc2)CC1`: the inhibition came out at 3.58%. In the case of `COc1ccc2ncc(Cl)c(NCC3(O)CCC(NCc4ccc5c(n4)NC(=O)CS5)CC3)c2n1` (stereo not given), the inhibition worked out at 1.82%.

With `Cc1nc2ccc(S(=O)(=O)Nc3ccc(C(=O)N[C@@H](CCC(=O)O)C(=O)O)cc3)cc2c(=O)[nH]1`, the inhibition is 0.45%. To `COc1ccc(CNCCc2cccs2)cc1-c1ccc(S(=O)(=O)NCCN2CCCC2)s1` belongs 4.66%; to `COc1ccc(-n2nc(C)c3c2NC(=O)CC3c2ccccc2OCc2ccc(F)cc2)cc1` (stereo not given), 5.62%. Under `COc1ccc2c(c1)S(=O)(=O)N=C(N1CCCC1c1ccc(Cl)c(Cl)c1)N2C` (stereo not given) stands -1.05%; under `COc1ccc(CNC(=O)Nc2cc3cc(-c4ccc(CN(C)C)cc4)ccc3n3c(C)nnc23)cc1`, 3.32%; under `CCOC(=O)c1c(C)noc1Nc1cccc(C)c1C`, -4.02%. `CCOc1ccc2[nH]c(C)cc(=NN=Cc3cccc(C)n3)c2c1`: the inhibition was found to be 2.54%. Consider `CCC1CCCCN1S(=O)(=O)c1ccc(NC(=O)c2cc(C)on2)cc1` (stereo not given), for which the inhibition came to 3.74%. Take `COc1cc(-c2nnc(SCC(=O)Nc3cc(C)on3)n2C)cc(OC)c1O`: the inhibition worked out at 7.59%. As to `Cc1[nH]c(C)c(-c2ccc(OCCn3cnc(Cl)c3Cl)cc2)c(=O)c1Br`, the inhibition is -0.52%.

For `COc1cc(C(=O)N2COCC(CCCN3CCC(N4CCCC4)CC3)(c3ccc(Cl)c(Cl)c3)C2)cc(OC)c1OC` (stereo not given), the inhibition was found to be 3.67%. To `COCCn1c(C)cc(C(=O)CN2C(=O)NC(C)(c3ccc(C(C)(C)C)cc3)C2=O)c1C` (stereo not given) belongs 1.71%. Under `CCOc1ccc2c(=NN=Cc3ccccn3)cc(C)[nH]c2c1` stands 6.78%; under `Cc1[nH]cc(Br)c(=O)c1-c1ccc(Oc2ccccc2)cc1`, 1.32%; under `Cc1cc(OCC2CCCN(c3ncc(C(=O)NC4CC4)cc3Cl)C2)ccc1F` (stereo not given), 0.81%.

`CCOC(=O)c1ccc(N2CCN(c3cc(Cl)ccc3C)CC2)c(NC(=O)Nc2ccc(Cl)c(Cl)c2)c1`: the inhibition was -0.61%. To `CCOc1ccc(NC(=O)c2cccc(CN3CCCN(Cc4cccc(O)c4)CC3)c2)cc1` belongs 0.81%. To `CN(Cc1cccc(O)c1)C1CCCN(c2cc(NC(=O)c3ccc(F)cc3)ccn2)C1` (stereo not given) belongs 5.91%; to `CN(CCN1CCC(c2c[nH]c3ccccc23)CC1)C(=O)OCCCCCNC(=O)/C=C/c1ccc(Cl)c(Cl)c1`, 8.82%. In the case of `Cc1cc(NC(=O)Nc2ccc(N(C)C)cc2)c2cc(Cl)ccc2n1`, the inhibition was 0.88%.

With `CCCC(=O)c1cnc2c(Oc3cc(Cl)ncn3)cccc2c1Nc1ccccc1C`, the inhibition was determined as 6.89%. For `CCN(CC)CCN(Cc1ccc(-c2ccc(C(F)(F)F)cc2)cc1)C(=O)Cn1c(SCc2ccc(F)cc2)nc(=O)c2ccccc21`, the inhibition was 1.8%. As to `c1cc(-c2ccc(CNC3CCOCC3)cc2)cc(-c2nc3ccccc3[nH]2)c1`, the inhibition is -2.46%. Under `Cc1cccc2nc(-c3cccc(-c4cccc(NC(=O)Cc5ccc[n+]([O-])c5)c4)c3)[nH]c12` stands 0.81%; under `O=C(Nc1ccc(Br)c(C(F)(F)F)c1)c1cccc([N+](=O)[O-])c1`, -0.11%; under `Cc1ccc(CN2CCCN(Cc3cccc(C(=O)Nc4ccc(C(C)(C)C)cc4)c3)CC2)s1`, 0.76%.

Take `O=C(NC1CCCCC1)N(Cc1ccccc1-c1ccc(CNCCc2ccccc2)cc1)C1CCN(Cc2ccccc2)CC1`: the inhibition was -0.58%. For the compound `CC(CN1CCN(C)CC1)C(=O)Nc1ccc(-c2ccc(-c3nc4cc(F)ccc4[nH]3)cc2)cc1` (stereo not given), the inhibition was 8.04%.

The values are drawn from ChEMBL document CHEMBL3433997, “St. Jude Leishmania screening dataset” (2016).
